About 2,600 (16%) of roughly 16,000 compounds were called active. Roughly 20% stayed inconclusive and do not appear here. Not all results are given here. Values without a mark were called inactive. The call rests on the fitted dose curve; in most records, active means well fitted curve in the direction sought with a large enough effect; inconclusive means small, poorly fitted or top-dose-only effect, or effect the other way; inactive means no such curve, though single readings can be large or run the other way.
On the % scale 0 is the no-effect control and ±100 the full control effect.

The target in the assay is Cytochrome P450 2D6 (Homo sapiens) (UniProt P10635). The assay is described as follows: Cytochrome panel assay with activity outcomes. Conditions: recombinant CYP, pro-luciferin dealkylation, luminescence, p450-cyp2d6; series mostly up to 57.1 µM.
Sequence of Cytochrome P450 2D6 (Homo sapiens) (P10635 whole entry, looked up): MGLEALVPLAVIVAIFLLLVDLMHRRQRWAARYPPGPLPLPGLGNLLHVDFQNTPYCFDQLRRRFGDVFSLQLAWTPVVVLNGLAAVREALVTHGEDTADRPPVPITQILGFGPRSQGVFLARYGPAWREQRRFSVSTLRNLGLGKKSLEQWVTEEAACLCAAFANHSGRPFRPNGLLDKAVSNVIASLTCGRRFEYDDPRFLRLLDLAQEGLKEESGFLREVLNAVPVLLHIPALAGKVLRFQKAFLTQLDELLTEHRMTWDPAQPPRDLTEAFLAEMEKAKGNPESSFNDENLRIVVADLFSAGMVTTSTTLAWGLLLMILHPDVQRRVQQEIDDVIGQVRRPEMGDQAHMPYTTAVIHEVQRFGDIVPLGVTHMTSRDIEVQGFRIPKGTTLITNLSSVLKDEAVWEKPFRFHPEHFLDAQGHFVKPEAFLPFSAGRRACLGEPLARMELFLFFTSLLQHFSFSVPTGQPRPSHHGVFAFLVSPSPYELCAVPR
Regarding `Cc1ccc(C(=O)Nc2cc(Cl)ccc2OC(=O)c2ccc(C)cc2)cc1`, the AC50 entry is “inactive”. The same measure, in the same setting: the value for `CCOc1ccc(C(C)=O)cc1N1C(=O)C2C(C1=O)C1C=CC2C12CC2` (centres undefined) was “inactive”. On the same count and under the same terms, the value for `COc1ccc(NC(=O)N2CC[C@@]3(CCCN(S(C)(=O)=O)C3)C2)cc1` was “inactive”.

As to `Nc1ccc(S(=O)(=O)NCc2nccs2)cc1`, the activity, negative = inhibition is -11% [at 11.4 µM]. Consider `CCN(CC)CCOC(=O)c1cc(Cl)c(N)cc1OC`, for which the half-maximal activity concentration (AC50) is 15.8 µM (active). The same measure, in the same setting: the value for `CCNc1ncc2nc(CCc3ccccc3)c(=O)n(C)c2n1` was 1.58 µM (active); that for `CCCNC(=O)NS(=O)(=O)c1ccc(Cl)cc1` was “inactive”; that for `CSc1nnc(-c2sc(-c3ccccc3)nc2C)n1C` was “inactive”. Take `Cc1n[nH]c(=O)[nH]c1=O`: the activity, negative = inhibition was -2.55% [at 25.6 µM].

On to `O=c1oc2c(Cl)cc(Cl)cc2cc1-c1nnc(Nc2ccccc2F)s1`, for which the AC50 result is “inactive”.

Regarding `Cc1ccc(NC(=O)c2cc(N3C(=O)C4CC=CCC4C3=O)ccc2N2CCOCC2)cc1Cl` (centres undefined), the AC50 entry was “inactive”. As for `O=[N+]([O-])c1ccc(Cl)c(-c2ccc(/C=N/c3c(-c4ccco4)nc4ccccn34)o2)c1`, the AC50 result is “inactive”. On to `Cc1ccc(-n2[nH]c(=O)c3cccnc32)cc1`, for which the AC50 result is “inactive”. Consider `Cc1cnc(CNc2ccnc(-c3ccccc3C)n2)cn1`, for which the AC50 result is “inactive”. On to `CCOc1ccc(N2C(=O)CN=C2Nc2ccccc2Cl)cc1`, for which the AC50 result is “inactive”. As for `CN(C)c1ncc2nc(-c3ccccc3)c(=O)n(CCc3ccccc3)c2n1`, the AC50 result is “inactive”. In the case of `Cc1cccc(CNc2ncnc3ccc(-c4cccnc4)cc23)c1`, the AC50 is 12.6 µM (active). In the case of `C/C(=N\NC(=S)Nc1ccc(F)cc1)C1CC1`, the AC50 entry was “inactive”. As for `Cc1ccc(C(CC(N)=O)c2ccco2)cc1` (centres undefined), the AC50 entry is “inactive”. Same read-out and setting: the value for `CCn1c(C)nc2cc(S(=O)(=O)C(F)F)ccc21` was “inactive”. Turning to `O=C(C[n+]1cccc(NC(=O)c2ccccc2)c1)c1ccc(NC(=O)c2ccccc2)cc1`, the AC50 was 14.1 µM (active). Consider `C/C(CCC(=O)OC[C@@H]1O[C@H](C#Cc2ccccc2)C=C[C@@H]1Oc1ccc(C)cc1)=N/OC[C@@H](C)[C@H](OCc1ccccc1)C(C)C`, for which the activity, negative = inhibition was -14.2% [at 11.4 µM]. In the case of `CCCC(=O)Nc1nc(-c2ccc3c(c2)CCN3S(C)(=O)=O)cs1`, the AC50 result was “inactive”. Turning to `O=C(N[C@@]1(C(=O)O)C[C@@H]1c1ccccc1)c1ccccc1`, the activity, negative = inhibition was 11.3% [at 11.4 µM]. On to `COc1ccc(Cc2nnc(NC(=O)c3ccc(Cl)c([N+](=O)[O-])c3)s2)cc1`, for which the AC50 entry is “inactive”.

Turning to `Cc1ccc(S(=O)(=O)N[C@H](C(=O)O)C(C)C)cc1`, the activity, negative = inhibition is 3.72% [at 11.4 µM].

Take `O=C(CCc1nc2ccccc2c(=O)[nH]1)OCC(=O)N1CCN(S(=O)(=O)c2ccccc2)CC1`: the AC50 entry was “inactive”. Still for that read-out and setting: the value for `Cc1c(-c2ccc(F)cc2)nc(N)c(C#N)c1-c1cccs1` was “inactive”; that for `COc1cc2nc(N3CC=[N+](C(=O)c4ccco4)CC3)nc(N)c2cc1OC` was “inactive”. In the case of `C#CCCCO/N=C1/C[C@@H](O)[C@@H](O)[C@@H]2[C@@H]3C(=O)N(Cc4ccccc4)C(=O)[C@H]3CC[C@H]12`, the activity, negative = inhibition is 15.7% [at 11.4 µM]. Consider `Cc1cc(C)c2nc(-c3ccccn3)cc(C(=O)Nc3ccc(S(=O)(=O)Nc4cc(C)on4)cc3)c2c1`, for which the AC50 entry was “inactive”.

In the case of `CCCCSc1ccc2nc(-c3ccc(C#N)cc3)cn2c1`, the AC50 result is “inactive”. `Cn1c(=O)c(-c2ccc(F)c(F)c2)nc2cncnc21`: the AC50 result was “inactive”. `O=C(O)[C@@H]1CS[C@@]2(CCCN(Cc3ccccc3)C2)N1`: the activity, negative = inhibition was -2.15% [at 11.4 µM]. Take `N=C(N)[C@H](N=Nc1ccccc1)C(N)=O`: the activity, negative = inhibition is 4.09% [at 11.4 µM].

With `O=C(CSc1nnnn1-c1ccccc1)NCc1cccs1`, the half-maximal activity concentration (AC50) is 2.51 µM (active).

In the case of `Cc1cc(C)c(C#N)c(SCc2cc3c(cc2Cl)OCO3)n1`, the AC50 was 8.91 µM (active). On to `O=C(Cc1ccccc1)N/N=C/C=C/c1cccc([N+](=O)[O-])c1`, for which the AC50 entry was “inactive”. Take `COc1ccccc1-c1cncnc1N1CCN(C)CC1`: the AC50 is 25.1 µM (active). As for `C/C(C[n+]1ccccc1)=N\N=C(N)N`, the activity, negative = inhibition is 6.81% [at 11.4 µM]. Regarding `N/C(=N\c1nc2ccccc2o1)NC(=O)c1ccccc1F`, the AC50 result is “inactive”. For `CCC1CCCCN1CCn1c(=S)[nH]c2cc(OC)c(OC)cc2c1=O` (centres undefined), the AC50 is 0.178 µM (active). For the molecule `COc1ccc(-n2c(=O)c(C)nc3cnc(N4CCOCC4)nc32)cc1`, the AC50 entry was “inactive”. Regarding `CCOC(=O)C1=C(O)/C(=C/c2cc(OC)c(OC)c(OC)c2)N=C1C`, the AC50 result was “inactive”. Take `N=c1sccn1CC(=O)Nc1cccc(Oc2ccccc2)c1`: the AC50 was 1 µM (active). On the same count and under the same terms, the value for `CCCCCCCC/C=C\CCCCCCCC(=O)NCCc1ccc(O)c(O)c1` was “inactive”. As for `COC(=O)C/C=C\[C@@H](C)[C@@H](/C=N\O[C@@H](C)c1cn([C@H]2COC[C@H]2O)nn1)NS(=O)(=O)c1ccc(C)cc1`, the activity, negative = inhibition is 5.15% [at 11.4 µM]. Turning to `COc1ccc(S(N)(=O)=O)cc1C(=O)NCCCN1CCN(c2cccc(Cl)c2)CC1`, the AC50 entry is “inactive”.

`O=C1c2ccccc2N[C@H](c2cc(Cl)cc(Cl)c2O)N1CCc1ccccn1`: the activity, negative = inhibition is 15% [at 11.4 µM]. `COc1cc(N)c(Cl)cc1C(=O)NC1CCN(Cc2ccccc2)CC1`: the AC50 is 0.0126 µM (active). For the molecule `O=C(NNC(=S)Nc1ccccc1)C1CC1`, the AC50 entry is “inactive”. As for `C[C@@]1(C(NC(=O)Cc2ccccc2)c2ccc(-c3ccccc3)cc2)C[C@H]1C1CCCCC1` (some centres undefined), the AC50 entry is “inactive”.

Turning to `CC(C)(C)CC(=O)NC(=S)N1CCCCCC1`, the AC50 result was “inactive”.

Turning to `COc1ccc(/C=N/OCc2nc3c4c(ncn3n2)Oc2ccc3ccccc3c2C4c2ccccc2)cc1` (centres undefined), the AC50 result is “inactive”. Consider `CN(C)c1ncnc2ccc(-c3ccoc3)cc12`, for which the AC50 was 10 µM (active). Still for that read-out and setting: the value for `O=C(NNC(=O)c1ccccc1)C(=O)N1CCCCC1` was “inactive”; that for `CC(=O)OCC1=C(C(=O)O)N2C(=O)[C@@H](NC(=O)Cc3cccs3)[C@@H]2SC1` was “inactive”. Take `O=C(c1ccccc1)c1ccc(OCCn2cnc3ccccc3c2=O)cc1`: the AC50 entry was “inactive”. For `COC(=O)Nc1nc2ccc(SC(C)C)cc2[nH]1`, the AC50 entry is “inactive”. As to `NCc1ccccc1CC(=O)N[C@@H]1C(=O)N2C(C(=O)O)=C(CSc3nnnn3CC(=O)O)CS[C@@H]12`, the activity, negative = inhibition was 5.45% [at 25.6 µM]. For the molecule `N=C(N)SCCN`, the AC50 result was “inactive”. With `O=C(O)Cc1cc(I)c(Oc2ccc(O)c(I)c2)c(I)c1`, the activity, negative = inhibition is 0.86% [at 25.6 µM]. As to `COC(=O)c1ccccc1N/C=C1\CCc2c(c(C)nn2-c2ccccn2)C1=O`, the AC50 result is “inactive”. Regarding `COc1ccc(CNc2ccnc(-c3ccccc3OC)n2)c(OC)c1`, the AC50 was 3.98 µM (active). Turning to `CNS(=O)(=O)c1ccccc1C(=N)c1ccccc1`, the activity, negative = inhibition was 19.2% [at 11.4 µM]. Consider `CCOc1ccc(NC(=O)N2CCC(C(N)=O)(N3CCCCC3)CC2)cc1`, for which the AC50 entry is “inactive”. Take `Cc1cc(Nc2ccccc2)nc(N)n1`: the AC50 was 11.2 µM (active). On to `c1ccc(-c2csc(Nc3nc(N4CCOCC4)nc(N4CCOCC4)n3)n2)cc1`, for which the AC50 result was “inactive”.

For the molecule `CC(=O)c1c(C)[nH]c(C(=O)COc2ccc(C#N)cc2)c1C`, the AC50 result is “inactive”. Regarding `C=CC1=C[C@@H](O)C2OC2C12OCCCO2` (some centres undefined), the activity, negative = inhibition is -1.06% [at 11.4 µM]. Regarding `OC[C@@H](O)[C@@H](O)[C@@H](O)[C@@H](O)c1nc2ccc(Cl)cc2[nH]1`, the activity, negative = inhibition is 19.4% [at 11.4 µM]. In the case of `Cn1c2c(c(=O)n(C)c1=O)[C@@H]1c3c(ccc4ccccc34)OC[C@@H]1CO2`, the AC50 result was “inactive”. As to `c1ccc(CNc2ncncc2-c2ccc3c(c2)OCO3)cc1`, the AC50 was 12.6 µM (active).

Turning to `O=C(Nc1cccc(F)c1)N1CCC2(CC1)CCN(C(=O)c1csnn1)CC2`, the AC50 entry is “inactive”.

Regarding `O=C(CCNC(=O)c1ccccc1)OCN1C(=O)c2ccccc2C1=O`, the AC50 entry was “inactive”.

For the molecule `Clc1ccccc1-c1nc(N/N=C/c2cccnc2)c2ccccc2n1`, the AC50 entry is “inactive”. Still for that read-out and setting: the value for `CC(=O)NS(=O)(=O)c1ccc(NC(=S)NC(=O)C(C)(C)C)cc1` was “inactive”.

For `COc1cccc(Cn2c(=O)c(-c3cccc(C#N)c3)nc3cnc(Nc4ccccc4)nc32)c1`, the AC50 entry was “inactive”. For `COc1ccc(CCN(C)CCC(=O)Nc2c(C)cc(C)cc2C)cc1OC`, the AC50 entry was “inactive”.

Turning to `COc1ccc(-c2csc(-n3ncc(-c4cccs4)c3N)n2)cc1`, the AC50 entry was “inactive”. On the same count and under the same terms, the value for `CC(C)C(C(=O)NCC1CCCO1)N(Cc1ccco1)C(=O)CNS(=O)(=O)c1ccc(F)cc1` (centres undefined) was “inactive”; that for `Cc1nnc(NS(=O)(=O)c2ccc(N)cc2)s1` was “inactive”; that for `CC1(C)c2ssc(=S)c2-c2ccccc2N1C(=O)CSC1=NCCS1` was “inactive”. For the molecule `C=CC1=C(C(=O)O)N2C(=O)[C@@H](NC(=O)/C(=N\OCC(=O)O)c3csc(N)n3)[C@@H]2SC1`, the activity, negative = inhibition is -1.18% [at 25.6 µM].

Regarding `C[C@@H](CN1CCC(Cc2ccccc2)CC1)[C@H](O)c1ccc(O)cc1`, the AC50 was 1 µM (active). As to `CCc1cccc(NC(=O)CN(C)S(=O)(=O)c2cnc[nH]2)c1`, the AC50 result is “inactive”. Same read-out and setting: the value for `Nc1ccn([C@@H]2CC[C@H](CO)O2)c(=O)n1` was “inactive”; that for `CCCCC1CC(/C(C)=N/NC(N)=O)OC1=O` (centres undefined) was “inactive”; that for `O=C(CNc1cccc(Cl)c1)c1ccc(Cl)cc1` was 0.447 µM (active). For the molecule `CCC[C@@H]1C[C@@]1(CCC)C(NC(=O)OCc1ccccc1)c1ccc(-c2ccccc2)cc1` (some centres undefined), the concentration at half-maximal activity (AC50) is 7.94 µM (active). Turning to `O=C(O)/C(=C\c1ccccc1)c1ccccc1`, the activity, negative = inhibition is -2.29% [at 11.4 µM]. Take `Nc1ncc(-c2ccccc2)n1CC1CCCO1` (centres undefined): the AC50 is 3.55 µM (active).

For the molecule `COc1ccc(C[C@H](N)C(=O)N[C@@H]2[C@H](O)[C@H](n3cnc4c(N(C)C)ncnc43)O[C@@H]2CO)cc1`, the activity, negative = inhibition is 2.91% [at 25.6 µM]. As for `Cc1ccc(-c2noc(CN3CCN(C(c4ccccc4)c4ccccc4)CC3)n2)cc1`, the AC50 entry is “inactive”. As for `O=C(NNC(=S)NC(=O)c1cccnc1)c1ccccc1`, the AC50 result is “inactive”. For the molecule `O=c1c(-c2ccccc2)nc2cncnc2n1-c1ccccc1`, the AC50 entry was “inactive”. Same read-out and setting: the value for `N#Cc1c(-c2ccccc2)nc2n(c1=O)CCS2` was “inactive”; that for `COCC(=O)N1CCC[C@@]2(CCN(C(c3ccccc3)c3ccccc3)C2)C1` was 6.31 µM (active); that for `O=C(O)[C@H]1CCCNC1` was “inactive”.

For orientation: AC50 means the concentration at which the activity in the assay is half-maximal.

The record behind these values is PubChem BioAssay AID1851 (National Center for Advancing Translational Sciences (NCATS), 2009).
